Data as given in PubChem BioAssay AID504333 (National Center for Advancing Translational Sciences (NCATS), 2011).
In all, about 360,000 compounds went through this assay and about 16,000 (4.4%) were called active. Not shown: some 9% with an inconclusive outcome. The entries come from a sample that favours actives as a whole. Unmarked numbers belong to inactive results. Calls follow the shape of the dose curve; as a rule, active = well fitted inhibition curve with a large enough effect; inconclusive = small, poorly fitted or top-dose-only effect; inactive = no such curve, though single readings can be large or run the other way.

target: Bromodomain adjacent to zinc finger domain protein 2B (Homo sapiens) (UniProt Q9UIF8); experiment: qHTS Assay for Inhibitors of BAZ2B; conditions: AlphaScreen BAZ2B-H3K14Ac peptide displacement; series mostly up to 114 µM; activity change, negative = inhibition: at the top concentration; also: nearly all actives have a fitted effect of over 60% in size
Sequence (Q9UIF8 whole entry, looked up, the tested form may be a part): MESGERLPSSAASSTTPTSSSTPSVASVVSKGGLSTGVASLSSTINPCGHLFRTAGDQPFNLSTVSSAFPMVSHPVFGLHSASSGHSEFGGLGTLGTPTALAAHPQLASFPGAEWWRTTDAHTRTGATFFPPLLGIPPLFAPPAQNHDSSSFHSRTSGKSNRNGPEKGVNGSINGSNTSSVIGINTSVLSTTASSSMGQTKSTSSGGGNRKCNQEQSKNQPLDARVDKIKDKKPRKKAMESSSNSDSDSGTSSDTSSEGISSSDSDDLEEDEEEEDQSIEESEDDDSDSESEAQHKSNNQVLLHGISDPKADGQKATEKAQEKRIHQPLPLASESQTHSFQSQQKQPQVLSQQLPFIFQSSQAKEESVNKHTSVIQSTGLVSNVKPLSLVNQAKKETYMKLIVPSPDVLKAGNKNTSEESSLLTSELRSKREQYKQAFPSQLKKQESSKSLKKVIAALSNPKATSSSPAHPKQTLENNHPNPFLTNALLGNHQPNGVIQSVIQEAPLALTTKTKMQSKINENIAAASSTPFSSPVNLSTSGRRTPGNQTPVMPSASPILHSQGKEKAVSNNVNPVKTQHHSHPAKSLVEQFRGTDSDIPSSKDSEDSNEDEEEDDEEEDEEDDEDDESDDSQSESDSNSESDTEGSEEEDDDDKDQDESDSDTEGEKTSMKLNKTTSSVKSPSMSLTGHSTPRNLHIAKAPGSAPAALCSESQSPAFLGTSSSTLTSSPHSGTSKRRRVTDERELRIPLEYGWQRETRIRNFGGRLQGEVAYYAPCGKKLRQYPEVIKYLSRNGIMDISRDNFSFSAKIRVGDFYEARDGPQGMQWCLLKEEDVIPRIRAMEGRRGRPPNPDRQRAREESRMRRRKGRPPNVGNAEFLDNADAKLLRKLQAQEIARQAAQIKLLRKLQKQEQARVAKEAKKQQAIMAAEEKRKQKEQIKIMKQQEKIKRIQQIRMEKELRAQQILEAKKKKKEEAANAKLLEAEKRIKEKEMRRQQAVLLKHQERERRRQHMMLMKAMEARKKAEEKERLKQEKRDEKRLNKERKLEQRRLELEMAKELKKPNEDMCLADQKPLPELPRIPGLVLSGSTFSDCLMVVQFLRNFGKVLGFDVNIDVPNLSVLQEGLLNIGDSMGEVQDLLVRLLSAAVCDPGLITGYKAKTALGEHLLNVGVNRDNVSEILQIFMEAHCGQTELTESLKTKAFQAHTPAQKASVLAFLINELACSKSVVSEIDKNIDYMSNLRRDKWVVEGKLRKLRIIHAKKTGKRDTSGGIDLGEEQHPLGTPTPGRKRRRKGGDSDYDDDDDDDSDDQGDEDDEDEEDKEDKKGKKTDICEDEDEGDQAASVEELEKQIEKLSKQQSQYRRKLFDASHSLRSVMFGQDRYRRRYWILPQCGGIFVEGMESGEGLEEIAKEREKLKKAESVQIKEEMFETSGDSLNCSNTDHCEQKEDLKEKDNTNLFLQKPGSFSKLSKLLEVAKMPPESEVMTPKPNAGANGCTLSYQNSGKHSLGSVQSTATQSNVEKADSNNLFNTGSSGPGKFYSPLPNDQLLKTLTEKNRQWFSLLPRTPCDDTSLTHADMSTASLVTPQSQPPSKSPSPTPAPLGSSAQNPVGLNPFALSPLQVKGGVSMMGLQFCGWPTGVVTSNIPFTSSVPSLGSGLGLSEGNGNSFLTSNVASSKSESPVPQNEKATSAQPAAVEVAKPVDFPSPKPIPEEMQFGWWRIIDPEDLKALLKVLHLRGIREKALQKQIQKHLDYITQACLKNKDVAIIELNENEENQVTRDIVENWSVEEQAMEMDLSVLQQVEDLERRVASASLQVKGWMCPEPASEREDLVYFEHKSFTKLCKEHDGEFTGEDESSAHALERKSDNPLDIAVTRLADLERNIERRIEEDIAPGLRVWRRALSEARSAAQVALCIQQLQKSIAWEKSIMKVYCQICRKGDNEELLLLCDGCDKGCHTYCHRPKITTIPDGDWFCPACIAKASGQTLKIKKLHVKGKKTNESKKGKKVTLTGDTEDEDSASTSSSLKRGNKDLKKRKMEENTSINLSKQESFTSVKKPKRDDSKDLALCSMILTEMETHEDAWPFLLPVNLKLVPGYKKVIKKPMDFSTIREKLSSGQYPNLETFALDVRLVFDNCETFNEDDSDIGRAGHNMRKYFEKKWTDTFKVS
In short: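 In this displacement format the biotinylated H3(5-23) peptide acetylated at Lys14 serves as ligand at 50 nM, with BAZ2B at 50 nM in PBS pH 7.4 containing 0.01% Tween-20. Donor and acceptor beads are 10 ug/mL final.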
% is scaled to controls: 0 for no effect and ±100 for the full control effect; potency is read from the fitted curve at half-maximal effect.

| SMILES | activity change, negative = inhibition | Potency |
| --- | --- | --- |
| Cc1cccc(-n2cnc(C(=O)NNC(=S)Nc3ccccc3)c2)n1 |  | 22.4 µM (active) |
| CCCc1nc2ccccc2c(=O)n1/N=C/c1ccc(O)c(O)c1 |  | 56.2 µM (active) |
| CC(C)(C)c1ccc(OCC(=O)N2CCC(c3nc4ccccc4s3)CC2)cc1 | -19.1% |  |
| CC(=O)Nc1ccc(/C=C/C(=O)c2ccccc2)cc1 | -0.126% |  |
| CCOC(=O)c1ccc(NC(=O)C2CC(=O)N(c3ccc(C(C)C)cc3)C2)cc1 (stereo not given) | -1.68% |  |
| Cc1nc2c(c(=O)n1Cc1ccco1)c1nc3ccccc3nc1n2Cc1ccccc1 |  | 56.2 µM (active) |
| CC(C)CC(=O)NCC(c1ccc2c(c1)OCO2)N1CCN(c2ccc(F)cc2)CC1 (stereo not given) | 22.9% |  |
| Cc1cccc(C(=O)Nc2ccc(-c3nc4ccccc4s3)c(C)c2)c1 | 0.838% |  |
| Cc1ccc(S(=O)(=O)c2nc(-c3ccco3)oc2SCC(=O)Nc2ccc(F)cc2)cc1 | -0.883% |  |
| CN(C)CCCNC(=S)NCc1ccc(Cl)cc1 | 11.6% |  |
| CCCC(=O)Nc1ccc(NC(=O)c2sc3ccccc3c2Cl)cc1 | -3.87% |  |
| CN(Cc1ccccc1)c1ncnc2onc(-c3ccc(F)cc3)c12 | 35.9% [at 57.1 µM] |  |
| CCOc1ccccc1NC(=O)Cn1nnc(C(=O)NCc2cccs2)c1N | -12.9% |  |
| Cc1cc(OCC(=O)Nc2ncn[nH]2)c(C)c(C)c1Br | 0.164% |  |
| CCOC(=O)c1cc2c(=O)n3ccccc3nc2n(CCCOC)c1=NC(=O)C(C)(C)Oc1ccc(Cl)cc1 | 6.45% |  |
| COc1ccc(OCCCC(=O)Oc2ccc(OC)cc2)cc1 | -6.9% |  |
| O=S(=O)(c1ccc(Br)cc1)c1nnn2c1nc(N1CCOCC1)c1sccc12 | -12.7% |  |
| Cc1ccc(OCC(=O)Nc2ccc(Cl)c(-c3nc4ccccc4[nH]3)c2)cc1C | -24.8% |  |
| CNC(=O)c1cc2c(ccc3ccccc32)oc1=N | 4.85% |  |
| O=C(CCc1ccccc1)NCc1ccc2c(c1)CCN2C(=O)c1ccccc1 | 0.443% |  |
| C/C(=N\NC(=O)c1ccccc1F)c1ccccn1 |  | 20 µM (active) |
| CC(=O)c1ccc(N2CCN(C3C(=O)c4ccccc4N3C(C)=O)CC2)cc1 (stereo not given) | -14.1% |  |
| CCCCN1C(=O)/C(=C2/Sc3ccc(Cl)cc3N2CC)SC1=S | 8.39% [at 57.1 µM] |  |
| COc1ccc(CNC(=O)c2cc3cccc(OC)c3oc2=O)cc1 | -15.9% |  |
| CCOC(=O)CCCNC(=O)COC(=O)/C=C/c1ccc2c(c1)OCO2 | -8.04% |  |

| SMILES | activity change, negative = inhibition | Potency |
| --- | --- | --- |
| Cc1cc2oc(C(=O)N(Cc3ccc(Cl)cc3)Cc3ccco3)c(C)c2cc1Cl | -4.19% |  |
| O=C(NCCCO)c1nn(-c2ccc(Cl)cc2)nc1CO | 1.22% |  |
| CCCC(=O)Nc1cc(C(=O)NCc2ccc(OC)cc2)ccc1S(=O)(=O)c1ccc(Cl)cc1 | 7.79% |  |
| O=C1N=C(N2CCCC2)S/C1=C\c1cccc(Br)c1 | -1.32% |  |
| O=c1[nH]n(-c2ccc([N+](=O)[O-])cc2)c(=O)c2ccccc12 | 20.8% |  |
| COc1ccc(-n2cc(-c3ccccc3)c3c(=S)nc[nH]c32)cc1 |  | 79.4 µM (active) |
| CCSc1nnc(NC(=O)c2cc(=O)c3cc(C)c(C)cc3o2)s1 | -3.2% |  |
| CCc1c(C)nc(N2CCN(Cc3ccccc3)CC2)[nH]c1=O | 0.116% |  |
| COc1ccc(C(=O)CCc2ccccc2O)c(OC)c1 | -6.81% |  |
| NS(=O)(=O)c1ccc(NC(=O)COc2ccc(S(=O)(=O)NC3CCCCC3)cc2)cc1 | 0.548% |  |
| COc1cc(Cl)c(NC(=O)CC(C)S(=O)(=O)c2cc3c(cc2C)NC(=O)CO3)c(OC)c1 (stereo not given) | -12.4% |  |
| O=C(NC1CCN(Cc2ccccc2)CC1)c1ccc(Cn2c(=O)c3ccccc3n(Cc3cccc(F)c3)c2=O)cc1 | -3.86% |  |
| Cc1ccc(Cl)cc1NC(=O)Cc1ccc(-n2c(C)nc3cccnc32)cc1 | -5.91% |  |
| CCN1CCN(CCCNC(=O)c2cnn(-c3ccc(C)cc3C)c2C2CCN(C(=O)OC(C)(C)C)CC2)CC1 | 4.75% [at 57.1 µM] |  |
| O=C(Nc1nnc(C2CC2)s1)c1cc(Cl)sc1Cl | -15.5% |  |
| CCCCc1nn2c(=O)cc(COC(=O)c3ccc(NC(=O)c4ccccc4C)cc3)nc2s1 | -9.26% |  |
| O=[N+]([O-])c1ccccc1S(=O)(=O)Nc1cccc2cccnc12 |  | 25.1 µM (active) |
| Cc1cnc(NC(=O)C2CCCC2)s1 | 1.74% |  |
| CCOc1ccc(NC(=O)c2cc3c(=O)n(Cc4cccs4)ccc3nc2C)cc1 | -15.9% |  |
| CCc1ccc(NC(=O)CN2CCSc3ccc(S(=O)(=O)N4CCCC4)cc32)cc1 | -26.5% |  |
| Oc1c(C(c2ccccn2)N2CCOCC2)ccc2cccnc12 (stereo not given) |  | 3.16 µM (active) |
| CCCCc1nc2ccccc2c(NC(=O)CN2CCN(C)CC2)c1CCC |  | 50.1 µM (active) |
| COc1ccccc1N1CCN(C(CNC(=O)C(=O)NCc2ccc(C)cc2)c2cccnc2)CC1 (stereo not given) | -3.79% |  |
| COc1ccc(NC(=O)CN2CCCN(Cc3ccccc3)S2(=O)=O)cc1 | -14.2% |  |
| Oc1c(C(c2ccccc2Cl)N2CCOCC2)sc2nc(-c3ccco3)nn12 (stereo not given) | -33.3% |  |
